Results: PubChem BioAssay AID720517 (National Center for Advancing Translational Sciences (NCATS), 2013)
Records with an inconclusive call do not appear. Unmarked numbers belong to inactive results. Calls come from the whole dose curve; as a rule, active = well fitted activation curve with a large enough effect; inconclusive = small, poorly fitted or top-dose-only effect; inactive = flat fitted curve, though single readings scatter.

test: qHTS for Inhibitors of Cell Surface uPA Generation: FP59 Counterscreen for Cherry-picked Compounds; settings: FP59 anthrax toxin cytotoxicity counterscreen, cells; series mostly up to 115 µM; activity (protection from FP59): at the top concentration; note: 0% is about no effect

| Compound | activity (protection from FP59) |
| --- | --- |
| Cc1ccc2sc(NNC(=O)c3ccc4c(c3)OCCO4)nc2c1C | 6.76% |
| Cc1ccc(-n2ncc(C(=O)NC3CC3)c2C2CCN(C(=O)OC(C)(C)C)CC2)cc1 | -1.39% |
| CNS(=O)(=O)c1cc(-c2nnc(Nc3ccc(CC(N)=O)cc3)c3ccccc23)ccc1C | -0.159% |
| Cc1ccc(C)c(S(=O)(=O)Nc2ccccc2C(=O)Nc2cc(C)on2)c1 | -0.926% |
| O=C(CCN1CCN(c2ccccc2F)CC1)Nc1ccc(F)cc1 | -1.42% |
| COc1ccc(C(=O)NCCOC(C)C)cc1OC1CCN(C(C)=O)CC1 | -1.24% |
| O=C1[C@H]2[C@@H](c3ccc(F)cc3)N3C(=O)N(c4cccc(Br)c4)C(=O)[C@@]3(Cc3ccc(Cl)cc3)[C@H]2C(=O)N1C1CCCCC1 | -0.57% |
| CCc1c(C)sc(NC(=S)N2CC(C)OC(C)C2)c1C(=O)OC (stereo not drawn) | 1.16% |
| Oc1ccc(/C=N/Nc2cccc(Cl)n2)c(O)c1 | -1.59% |
| COc1ccc(C(=O)N[C@H](C(=O)NCc2cccs2)C(C)C)cc1 | -1.2% |
| CC1(C)CC(CCC(=O)NC(=S)Nc2ccccc2Cl)C(=O)O1 (stereo not drawn) | -1.31% |
| Cn1c(CN2CCCC2)nc2cc(NC(=O)COc3ccccc3)ccc21 | -1.43% |
| COC(=O)C1C(=O)c2c([nH]c(C(=O)OC3CCCCC3)c2C)CC1C (stereo not drawn) | -1.42% |
| CN(CC(=O)NCCCn1ccnc1)S(=O)(=O)c1ccc(Cl)cc1 | -0.501% |
| CCn1c(SC(C)C(=O)NC2CCCC2)nc2cc(S(N)(=O)=O)ccc21 (stereo not drawn) | -1.27% |
| O=C(NCc1ccc(F)cc1)c1cc(S(=O)(=O)N2CCCCC2)ccc1N1CCOCC1 | -1.3% |
| CCN(c1ccc(OC)cc1)S(=O)(=O)c1ccc2c(c1)NC(=O)CS2 | -0.559% |
| CC(C)CCN1C(=O)c2ccc(-c3nc4ccccc4c(=O)o3)cc2C1=O | -1.05% |
| Cn1cc(SCC(=O)Nc2nccs2)c2ccccc21 | -1.34% |
| O=C1[C@H]2[C@@H](c3ccc(F)cc3)N3C(=O)N(c4ccccc4)C(=O)[C@@]3(Cc3ccc(Cl)cc3)[C@H]2C(=O)N1C1CCCCC1 | -0.827% |
| COc1ccc(-c2cccc(-c3cc(=O)oc4cc(OC)c(OC)c(OC)c34)c2)cc1 | 1.16% |
| CCc1ccc(S(=O)(=O)NCCc2cn3cccc(C)c3n2)s1 | -1.48% |
| CCOC(=O)[C@H]1[C@H]2COc3ccc(Br)cc3[C@@H]2N2C(=O)c3c(C)cc(C)cc3NC(=O)[C@@]12C | 1.95% |
